BAZ2B inh = qHTS Assay for Inhibitors of BAZ2B | Bromodomain adjacent to zinc finger domain protein 2B (Homo sapiens), Q9UIF8 | AlphaScreen BAZ2B-H3K14Ac peptide displacement | Potency, µM (titrated, usually from 114 µM), without a hit: top-dose activity change, negative = inhibition, usual class: inhibitors | 4.4% of 360,000 active | AID 504333, 2011; also: potency is read from the fitted curve at half-maximal effect; % is scaled to controls: 0 for no effect and ±100 for the full control effect; nearly all actives have a fitted effect of over 60% in size
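In this displacement format the biotinylated H3(5-23) peptide acetylated at Lys14 serves as ligand at 50 nM, with BAZ2B at 50 nM in PBS pH 7.4 containing 0.01% Tween-20. Donor and acceptor beads are 10 ug/mL final.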
CtBP-E1A blk = qHTS Assay for Inhibitors of the CtBP/E1A Interaction; CtBP / adenovirus E1A interaction (AlphaScreen); activity change, % (concentration not given with the values); 0.49% of 340,000 active; AlphaScreen GST-E1A/His-CtBP binding, 1536-well; hits give low values; AID 651724, 2012; in the data active = activity change below about -65%; inconclusive = mostly about -30% to -63%; also: % is scaled to controls: 0 for no effect and ±100 for the full control effect
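In 5 uL wells, 23 nL compound meets equimolar GST-E1A and His-CtBP (5X stock 125 nM each) for 2 h, 37 °C. Beads (5X, 50 ug/mL) then 1 h, 37 °C, dark.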
JMJD2A Tudor inh = qHTS Assay for Inhibitors of JMJD2A-Tudor Domain | Lysine-specific demethylase 4A (Homo sapiens), O75164 | AlphaScreen JMJD2A-Tudor / H3K4me3 peptide binding | Potency, µM (titrated, usually from 114 µM), inactives show at the top dose activity change, negative = inhibition, hits mostly inhibitors | 4.4% of 390,000 active | AID 504339, 2011; also: potency is read from the fitted curve at half-maximal effect; % is scaled to controls: 0 for no effect and ±100 for the full control effect; nearly all actives have a fitted effect of over 50% in size
HP1b binding inh = HTS for Inhibitors of HP1-beta Chromodomain Interactions with Methylated Histone Tails; Potency, µM (series often up to 114 µM), without a hit: top-dose activity change, negative = inhibition, hits mostly inhibitors; 0.56% of 390,000 active; AlphaScreen HP1-beta / biotin-H3K9me3 peptide binding; Chromobox protein homolog 1 (Homo sapiens), P83916; also: potency is read from the fitted curve at half-maximal effect; nearly all actives have a fitted effect of over 70% in size
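AlphaScreen: HP1-beta (50 nM) preformed 30 min with biotin-H3(1-18)K9me3 peptide (50 nM) in PBS pH 7.4, 0.01% Tween-20. Compound added for 30 min at RT, then streptavidin donor/nickel chelate acceptor beads (10 ug/mL) for 30 min.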
G9a block = qHTS Assay for Inhibitors of Histone Lysine Methyltransferase G9a. Histone-lysine N-methyltransferase EHMT2 (Homo sapiens), Q96KQ7. G9a H3K9 monomethylation, AlphaScreen, 2 h. Potency, µM (series often up to 102 µM), inactives show top-dose activity, negative = inhibition, usual class: inhibitors. 8.8% of 350,000 active; also: potency is read from the fitted curve at half-maximal effect; % is scaled to controls: 0 for no effect and ±100 for the full control effect; nearly all actives have a fitted effect of over 75% in size
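Step 1: enzyme (final 20 nM) with compound, 15 min RT. Step 2: substrate peptide 500 nM and SAM 20 uM, 2 h RT. Step 3: anti-H3K9me1 antibody and AlphaScreen beads, 10 min, then plate read.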
Six1-Eya2 inh = qHTS Assay for Inhibitors of the Six1/Eya2 Interaction. Homeobox protein SIX1 (Homo sapiens) + Protein phosphatase EYA2 (Homo sapiens), …. AlphaScreen GST-Six1/His-Eya2 binding, biochemical; hits give low values. activity change, % (no concentration beside the values). 0.56% of 360,000 active; in the data active = activity change below about -65%; inconclusive = mostly about -30% to -63%; also: % is scaled to controls: 0 for no effect and ±100 for the full control effect
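Six1/Eya2 binding was read as AlphaScreen signal after compounds were pinned into GST-Six1 plus His-tagged Eya2 (5X stock 250/500 nM) in pH 8.0 Tris/NaCl/TCEP buffer, beads added, then incubated 1 h, 37 C, dark.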
Starred values were filed as active, the others as inactive; ! = not active in a repeat; [ ] = another dose, or the depositor's remark. This is a sample that favours compounds with a hit; in the whole collection about 10% have one here. Unless noted, calls follow the shape of the dose curve; as a rule, active = well fitted inhibition curve with a large enough effect; inconclusive = small, poorly fitted or top-dose-only effect; inactive = no such curve, though single readings can be large or run the other way.

Results for CCOc1ccc(N2CC(c3nc4ccccc4n3CCC3CCCCC3)CC2=O)cc1 (stereo not given) ?
BAZ2B inh: -21%; JMJD2A Tudor inh: -19%; HP1b binding inh: 26%; G9a block: -40%[59 µM]

What do the screens show for `CCOC(=O)C1=NNC(C(=O)c2ccc(Cl)cc2)C1c1ccc(OC)cc1` (stereo not given)?
BAZ2B inh: -37%; CtBP-E1A blk: 1; JMJD2A Tudor inh: -16%; HP1b binding inh: 14%; G9a block: inconclusive; Six1-Eya2 inh: -1

What do the screens show for `Cc1cc2c(cc1NC(=O)c1ccccc1C)n(C)c(=O)c(=O)n2C`?
BAZ2B inh: -3%; JMJD2A Tudor inh: -16%; HP1b binding inh: -16%; G9a block: -5%[59 µM]

Results for C#CCOCCOCCOCCNc1nc(N2CCN(C(=O)[C@H]([C@@H](C)O)n3cc(CCCCN)nn3)CC2)nc(N2CCN(C(=O)[C@H]([C@@H](C)CC)n3cc(CCCN=C(N)N)nn3)CC2)n1 ?
BAZ2B inh: inconclusive; CtBP-E1A blk: 1; JMJD2A Tudor inh: -28%; HP1b binding inh: 19%; G9a block: 50µM*; Six1-Eya2 inh: 5

How did CCC(=O)N1c2ccc(S(=O)(=O)CCC(=O)NCc3ccccc3OC)cc2CC1C (stereo not given) do in these assays?
JMJD2A Tudor inh: -15%; HP1b binding inh: 9%; G9a block: inconclusive

Results for CCOc1ccc(NC(=O)c2cnc(N3CCCC3)nc2C)cc1 ?
BAZ2B inh: -1%; JMJD2A Tudor inh: -2%; HP1b binding inh: 9%; G9a block: 22%[59 µM]

What do the screens show for `COc1ccc(-n2nc(C(=O)Nc3ccc(C)cn3)c3c4ccccc4n(C)c3c2=O)cc1`?
JMJD2A Tudor inh: -16%; HP1b binding inh: -1%; G9a block: 10%[59 µM]

Results for Cc1nc(C(F)(F)F)c(C(=O)N/N=C(\N)c2ccccn2)s1 ?
BAZ2B inh: 10µM*; CtBP-E1A blk: -92*; JMJD2A Tudor inh: 79µM*; HP1b binding inh: 14%; G9a block: 11%; Six1-Eya2 inh: -77*

How did CCN(CCN(C)C)C(=O)Cn1ncc2c([nH]c3ccc(C)cc32)c1=O do in these assays?
BAZ2B inh: 2%[57.1 µM]; JMJD2A Tudor inh: 1%; HP1b binding inh: 27%; G9a block: -20%[59 µM]

What do the screens show for `COc1ccccc1N1CCN(CCc2n[nH]c(=S)n2-c2ccccc2)CC1`?
BAZ2B inh: 50µM*; CtBP-E1A blk: 3; JMJD2A Tudor inh: 18µM*; HP1b binding inh: 2%; G9a block: inconclusive; Six1-Eya2 inh: 1

Results for CCOc1cc(C(=O)OCC(=O)Nc2ncc(Cl)c(C)c2Cl)ccc1OCC(=O)N1CCOCC1 ?
BAZ2B inh: 4%; CtBP-E1A blk: 3; JMJD2A Tudor inh: -13%; HP1b binding inh: 13%; G9a block: 45µM*; Six1-Eya2 inh: -2

Results for CC(=O)NC(c1ccc2ccccc2c1)c1ccc2cccnc2c1O (stereo not given) ?
BAZ2B inh: 28µM*; CtBP-E1A blk: -66*; JMJD2A Tudor inh: 25µM*; HP1b binding inh: 31%; G9a block: -38%; Six1-Eya2 inh: -89*

Results for S=C(NCc1ccco1)NCC(c1ccco1)N1CCCCC1 (stereo not given) ?
BAZ2B inh: 4%; CtBP-E1A blk: 4; JMJD2A Tudor inh: -11%; HP1b binding inh: 27%; G9a block: -31%; Six1-Eya2 inh: -2

What do the screens show for `CC(C)n1nc(C(=O)Nc2cccc(S(=O)(=O)N3CCCCC3)c2)c2ccccc2c1=O`?
BAZ2B inh: -1%; CtBP-E1A blk: -5; JMJD2A Tudor inh: -28%; HP1b binding inh: 21%; G9a block: 19%[2.33 µM]; Six1-Eya2 inh: -1

How did CCOC(=O)c1cc(CC)sc1N1C(=O)CC(Sc2ccccc2C(=O)O)C1=O (stereo not given) do in these assays?
BAZ2B inh: 63µM*; CtBP-E1A blk: -7; JMJD2A Tudor inh: -26%; HP1b binding inh: 24%; G9a block: 1.8µM*; Six1-Eya2 inh: -3

What do the screens show for `COc1ccccc1N1CCN(C2CCN(S(=O)(=O)c3ccc(NC(C)=O)cc3)CC2)CC1`?
BAZ2B inh: -4%; CtBP-E1A blk: 3; JMJD2A Tudor inh: -8%; HP1b binding inh: 14%; G9a block: -4%; Six1-Eya2 inh: 6

What do the screens show for `CCCCn1c(-c2ccco2)nc2ccccc2c1=O`?
BAZ2B inh: -22%; CtBP-E1A blk: -5; JMJD2A Tudor inh: 5%; HP1b binding inh: 49%; G9a block: 50µM*; Six1-Eya2 inh: -6

How did CCN(CC(=O)Nc1cc(Cl)ccc1C)C(=O)CCS(=O)(=O)c1ccc(C)cc1 do in these assays?
BAZ2B inh: 6%; CtBP-E1A blk: 2; JMJD2A Tudor inh: -14%; HP1b binding inh: 10%; G9a block: 50µM*; Six1-Eya2 inh: 11

What do the screens show for `O=C(CSc1nnc(-c2cccnc2)o1)Nc1ccc(F)cc1`?
CtBP-E1A blk: 2; Six1-Eya2 inh: 1

Results for CC(=O)OCCCCCCCCCCC[N+]1(C)CCCCC1 ?
BAZ2B inh: -21%; CtBP-E1A blk: 8; JMJD2A Tudor inh: -2%; HP1b binding inh: 19%; G9a block: 45µM*; Six1-Eya2 inh: -5

Results for CCC(=O)N1c2ccccc2CC1C(=O)NCCc1ccccc1C (stereo not given) ?
BAZ2B inh: -3%; JMJD2A Tudor inh: -10%; HP1b binding inh: 12%; G9a block: 20%[59 µM]

What do the screens show for `CN1/C(=C\C(=S)NC(=O)c2ccccc2Cl)C(C)(C)c2ccccc21`?
BAZ2B inh: 11µM*; CtBP-E1A blk: -28; JMJD2A Tudor inh: 25µM*; HP1b binding inh: 25µM*; G9a block: 35µM*; Six1-Eya2 inh: inconclusive

What do the screens show for `CN(C)CC(C)(C)CNS(=O)(=O)c1cccc(Cl)c1Cl`?
BAZ2B inh: 11%; CtBP-E1A blk: -2; JMJD2A Tudor inh: 50µM*; HP1b binding inh: 26%; G9a block: 8.9µM*; Six1-Eya2 inh: 10

Results for CC(C)C[C@H](N)C(=O)N[C@H](C(=O)N[C@H](C(=O)N[C@@H](Cc1ccc(O)cc1)C(=O)N1CCC[C@H]1C(=O)N[C@@H](Cc1c[nH]c2ccccc12)C(=O)N[C@H](C(=O)N[C@@H](CCC(N)=O)C(=O)N[C@@H](CCCN=C(N)N)C(=O)O)[C@@H](C)O)C(C)C)C(C)C ?
G9a block: 39%[59 µM]

How did CCCCc1ccc(Nc2nc(N3CCOCC3)nc(N3CCOCC3)n2)cc1 do in these assays?
BAZ2B inh: -39%[57.1 µM]; CtBP-E1A blk: 5; JMJD2A Tudor inh: -14%; HP1b binding inh: 38%; G9a block: 50µM*; Six1-Eya2 inh: -2

What do the screens show for `CCCCS(=N)(=O)CC[C@H](N)C(=O)O` (stereo not given in full)?
G9a block: 10µM*!

Screening results deposited in PubChem BioAssay by National Center for Advancing Translational Sciences (NCATS).
